Unmarked numbers belong to inactive results. Activity calls are given as the source filed them. Rule as the data show it: active = inhibition above about 30%; inactive = the rest.
Assay: growth suppression of yeast trafficking mutant, preliminary HTS, modulators of trafficking downstream of Golgi apparatus project, 1536-format plate, OD 615 nm (AID 637)
Conditions: yeast transport mutant growth, absorbance 615 nm, 18 h; hits give high values

In order of rising inhibition:
1. COC(=O)CSc1nnc(-c2ccc(OC)cc2OC)o1  -5.64%
2. NS(=O)(=O)c1ccc(C(=O)O)cc1  -5.33%
3. CCOc1nc(-c2ccccc2)ccc1-c1noc(-c2ccc(OC)c(OC)c2)n1  -4.43%
4. O=C(CSc1n[nH]c(=O)[nH]c1=O)c1ccccc1  -3.82%
5. Cc1ccc(S(=O)(=O)N2CCN(C(=O)CSc3nc4ccccc4c(=O)[nH]3)CC2)c(C)c1  -3.64%
6. CCCCOC(=O)Nc1nccs1  -3.27%
7. Cc1cnc(NC(=O)C2=C(O)c3ccccc3S(=O)(=O)N2C)s1  -2.83%
8. CCN(CC)CCCN1C(=O)C(O)=C(C(C)=O)C1c1cccc(OC)c1 (stereo not given)  -2.73%
9. Cc1cc(S(=O)(=O)N(Cc2ccccc2)Cc2ccc(N(C)C)cc2)ccc1-n1cnnn1  -2.36%
10. CN(C)C(=O)Oc1ccc[n+](C)c1  -2.33%
11. COc1ccc(-n2c(SCC(N)=O)nc3sc4c(c3c2=O)CCN(C)C4)cc1  -1.94%
12. O=C(NCCCN1CCN(Cc2ccccc2)CC1)C1CCN(c2nnc(-n3cccc3)s2)CC1  -1.82%
13. Cc1noc(C)c1C(=O)N1CCN(C(=O)c2sc3cc(Cl)ccc3c2Cl)CC1  -1.64%
14. COc1ccc(OC)c(S(=O)(=O)Nc2ccccc2SC)c1  -1.45%
15. CCCNS(=O)(=O)c1ccc(OCC(=O)Nc2ccccc2F)cc1  -0.81%
16. NC(N)=NC(N)=NCCc1ccccc1  -0.67%
17. CCN(CC)CCCNc1oc(-c2cccc(Cl)c2)nc1C#N  -0.67%
18. Cc1c(C=NCCOCc2ccccc2)cnn1C  -0.48%
19. O=C(NC1CCCC1)C(c1cccs1)N(Cc1ccco1)C(=O)Cn1nnc(-c2cccs2)n1 (stereo not given)  -0.48%
20. Cc1cc(C(=O)Nc2ccc(S(=O)(=O)Nc3onc(C)c3C)cc2)cs1  0%
21. CCCc1cc(=O)[nH]c(=S)[nH]1  0.17%
22. Cc1nn(C)cc1C1C2=C(CC(C)(C)CC2=O)OC2=C1C(=O)CC(C)(C)C2  0.18%
23. CCN(CC)CCCN1C(=O)C(=O)/C(=C(/O)c2ccc3c(c2)OCO3)C1c1ccccn1 (stereo not given)  0.32%
24. CCn1c(SCC(=O)c2ccc(C)cc2)nnc1-c1ccoc1C  0.36%
25. Cc1cc(C)nc(NC2=NCC(=O)N2c2ccc(Cl)cc2)n1  0.55%
26. COCCN(Cc1cc2cccc(C)c2[nH]c1=O)C(=O)c1ccccc1  1.09%
27. COc1ccc(CNCC(=O)Nc2cc(C)nn2-c2nc(C)cc(C)n2)cc1OC  1.15%
28. CCC(=O)OC1(C#CCOc2ccc(OC)cc2)CCN(C)CC1  1.64%
29. CN(C)C(CNC(=O)Nc1cccc(Cl)c1)c1cccnc1 (stereo not given)  2.18%
30. CCC1CCCCN1CCCNC(=O)c1ccc(CS(=O)(=O)Cc2ccccc2F)o1 (stereo not given)  2.73%
31. COc1ccccc1C(=O)NCC(=O)Nc1ccccc1  2.91%
32. Nn1c(SCC(=O)Nc2ccc(S(=O)(=O)N3CCCC3)cc2)nnc1C(F)(F)F  3.11%
33. NS(=O)(=O)c1cc2c(cc1C(F)(F)F)NCNS2(=O)=O  3.33%
34. Cc1ccc(-c2nnc(-c3cccc(Br)c3)o2)cc1  4%
35. CN(C)c1ccc(NC(=O)Nc2cccc(Cl)c2)cc1  4.55%
36. CCN1CCN(C(=O)N[C@@H](C(=O)N[C@@H]2C(=O)N3[C@@H]2SC(C)(C)[C@@H]3C(=O)O)c2ccccc2)C(=O)C1=O  6.33%
37. CC(=O)Nc1c(O)[nH]c2ccccc12  6.36%
38. CCOC(=O)C1CCN(C(C)=C2C(=O)c3ccccc3C2=O)CC1  7.26%
39. Cc1ccc2nc3c(cc(C(=O)NCC4CCCO4)n3C)c(=O)n2c1 (stereo not given)  25.2%

In the case of `C=CCn1c(SCn2nnc3ccccc3c2=O)nnc1-c1ccc(Br)cc1`, the inhibition is reported as 31.6% (active).
